Each structure is given as a SMILES string. “And” between values parts separate entries of the source, which are not always exact repeats. Equal values may be shown once. Records with an inconclusive call do not appear. The source made the active and inactive calls. Unless noted, the call rests on the fitted dose curve.

Assay [1] in a line: qHTS for Inhibitors of the Functional Ribonucleoprotein Complex (vRNP) of Lassa (LASV) Arenavirus: LASV Primary Screen - GLuc reporter signal (AID 1347082; calls by dose curve; tested in HEK293 reporter line; further: nearly all actives have a fitted effect of over 60% in size; further: potency means the concentration at half of the fitted maximal effect; on activity change, negative = inhibition: on the % scale 0 is the no-effect control and ±100 the full control effect).
A short description of assay [2]: qHTS for Inhibitors of the Functional Ribonucleoprotein Complex (vRNP) of Lassa (LASV) Arenavirus: Viability assay - alamar blue signal for LASV Primary Screen (AID 1347083; calls by dose curve; tested in HEK293 reporter line; further: nearly all actives have a fitted effect of over 80% in size; further: potency means the concentration at half of the fitted maximal effect).
Assay [3] in a line: qHTS for Inhibitors of the Functional Ribonucleoprotein Complex (vRNP) of Lymphocytic Choriomeningitis Arenaviruses (LCMV): Viability assay - alamar blue signal for LCMV Primary Screen (AID 1347085; calls by dose curve; tested in HEK293 reporter line; further: nearly all actives have a fitted effect of over 80% in size; further: potency means the concentration at half of the fitted maximal effect).
Assay [4] concerns the target Nucleoprotein (Lymphocytic choriomeningitis virus (strain Armstrong)) (UniProt P09992). Nature of the assay: qHTS for Inhibitors of the Functional Ribonucleoprotein Complex (vRNP) of Lymphocytic Choriomeningitis Arenaviruses (LCMV): LCMV Primary Screen - GLuc reporter signal (AID 1347086). Further: nearly all actives have a fitted effect of over 70% in size. Further: potency means the concentration at half of the fitted maximal effect. On activity change, negative = inhibition: on the % scale 0 is the no-effect control and ±100 the full control effect.
Assay [5] can be described thus: Confirmatory qHTS to identify inhibitors of SARS-CoV-2 cell entry (AID 1645844). Further: nearly all actives have a fitted effect of over 45% in size. Further: potency means the concentration at half of the fitted maximal effect. The essentials:
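HEK293-ACE2 cells (Expi293F stably expressing human ACE2) were pretreated with compounds for 1 hr at 37C, then infected with MLV-based particles carrying Wuhan-Hu-1 spike (C-terminal 19-aa truncation). Luciferase luminescence read after 48 hr; normalized to spike PP (100%) and bald PP (0%).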

The nature of assay [6]: Cytotoxicity counterscreen for inhibitors of SARS-CoV-2 cell entry (AID 1645845). Further: nearly all actives have a fitted effect of over 50% in size. The essentials: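 Expi293F/hACE2 cells seeded overnight; cpd pin-transferred in DMSO, 1 h preincubation, + media, 48 h 37 C 5% CO2; ATPLite 1step luminescence; normalized to cells and no cells.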
Assay [7] can be described thus: Primary qHTS to identify inhibitors of SARS-CoV-2 cell entry (AID 1645846). Further: nearly all actives have a fitted effect of over 45% in size. Further: potency means the concentration at half of the fitted maximal effect. Particulars: activity change, negative = inhibition: at 57.1 µM (top of the series) unless noted. The essentials: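 Using luciferase-reporting pseudoviruses carrying Wuhan-Hu-1 spike, the screen tracks entry into stably ACE2-expressing cells over 48 hr. Activity is expressed relative to spike particles versus particles lacking any fusion protein.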

Assay [8] in a line: VSVG counterscreen qHTS to identify inhibitors of SARS-CoV-2 cell entry (AID 1645847). Further: nearly all actives have a fitted effect of over 65% in size. Further: potency means the concentration at half of the fitted maximal effect. The essentials: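 Entry of VSV-G pseudotyped particles into human ACE2-expressing HEK293 cells was measured by luciferase luminescence 48 h after infection, with compound added 1 h beforehand.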
Assay [9] has as its target Cytochrome P450 3A4 (Homo sapiens) (UniProt P08684). Nature of the assay: qHTS Assay for Inhibitors and Substrates of Cytochrome P450 3A4 (AID 884; active means well fitted curve in the direction sought with a large enough effect; an effect the other way counts as inactive or inconclusive; further: on the % scale 0 is the no-effect control and ±100 the full control effect; nearly all actives have a fitted effect of over 50% in size). In short, it runs like this: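 20 nM human CYP3A4 with 25 uM Luciferin-PPXE (at KM) in 200 mM KPO4, preincubated 10 min with compound; NADPH regeneration started a 60 min RT reaction. Luciferin detected by luminescence, normalized to 57 uM ketoconazole as full inhibition.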

The nature of assay [10]: Confirmation and Secondary Assay for Modulators of Hemoglobin Beta Chain Splicing at IVS2 654 locus (AID 910; active means well fitted curve in the direction sought with a large enough effect; an effect the other way counts as inactive or inconclusive;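 further: per-well total GFP intensity by laser scanning cytometry after 2-day treatment; % of control where 0% means no effect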). The essentials: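 HeLa cells stably carrying EGFP interrupted by mutant beta-globin IVS2-654 intron (CMV-driven) were treated with compound for 2 days at 37C; corrected splicing was scored as total peak GFP intensity per well (488 nm excitation, 500-520 nm emission).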

The nature of assay [11]: Confirmation and Secondary Assay for Modulators of Hemoglobin Beta Chain Splicing at IVS2 705 locus (AID 930; active means well fitted curve in the direction sought with a large enough effect; an effect the other way counts as inactive or inconclusive;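 further: HeLa cells stably expressing the EGFP-705 splicing reporter; GFP fluorescence per well restored by corrected splicing of the IVS2-705 intron in EGFP; % of control where 0% means no effect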). In short, it runs like this: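 Splice-correction reporter: EGFP cDNA split by beta-globin intron 2 bearing the 705 mutation, stably in HeLa. Compound incubation 2 days, 37C; fluorescent objects 5-250 µm summed per well.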
A short description of assay [12]: qHTS Assay for Lipid Storage Modulators (AID 1519). On activity change, negative = inhibition: on the % scale 0 is the no-effect control and ±100 the full control effect. Particulars: Drosophila S3 cells, BODIPY lipid droplet/cell ratio, laser cytometry, cells loaded with oleic acid; for activity change, negative = inhibition: at 57.5 µM (top of the series). The essentials: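 Cells seeded at 5,000 per well were treated with compounds over a concentration series and loaded with oleic acid (400 uM, as added). Lipid droplet fluorescence (488 nm excitation, 500-530 nm channel) was read by laser-scanning cytometry and normalized to 20 uM Triacsin C.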

Assay [13] has as its target Ubiquitin carboxyl-terminal hydrolase 1 (Homo sapiens) (UniProt O94782). Nature of the assay: Inhibitors of USP1/UAF1: Pilot qHTS (AID 504865; active means well fitted curve in the direction sought with a large enough effect; an effect the other way counts as inactive or inconclusive;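 further: rhodamine fluorescence freed from ubiquitin-rhodamine substrate followed over time; top concentration of the series differs between compounds; on the % scale 0 is the no-effect control and ±100 the full control effect; nearly all actives have a fitted effect of over 35% in size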). In short, it runs like this:
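Enzyme-free wells gave the negative control, while test wells held 1nM USP1/UAF1 preincubated with compound for 15 min at room temperature. Ub-Rho at 150nM final started the reaction, and fluorescence at 480/540 nm was recorded kinetically.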

Assay [14] is described as follows: qHTS profiling of the MIPE4 collection as inhibitors of Plasmodium falciparum (3D7) proliferation (AID 743344; call rule not given here;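 further: scaled between DMSO vehicle wells and 0.29 µM artemisinin as full inhibition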). Particulars: P. falciparum 3D7 in erythrocytes, SYBR Green DNA fluorescence, 72 h; at 28.5 µM (top of the series) unless noted. The essentials:
(§1)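 Erythrocytes infected with P. falciparum (0.3% parasitemia, 2.5% hematocrit) incubated with compounds 72 h at 37 C, 5% CO2. Lysis with saponin/Triton buffer containing SYBR Green I, overnight at room temperature in the dark; DNA fluorescence (485/535 nm) normalised to 0.29 uM artemisinin and DMSO.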

Assay [15] can be described thus: qHTS profiling of the MIPE4 collection as inhibitors of Plasmodium falciparum (DD2) proliferation (Rep 2) (AID 743346; call rule not given here). Particulars: P. falciparum Dd2 in erythrocytes, SYBR Green DNA, 72 h; at 28.5 µM (top of the series) unless noted. In short, it runs like this:
as §1

Assay [16] can be described thus: qHTS profiling of the MIPE4 collection as inhibitors of Plasmodium falciparum (HB3) proliferation (AID 743347; call rule not given here;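 further: plate controls were DMSO vehicle wells for no effect and artemisinin wells for full effect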). Particulars: P. falciparum HB3 in erythrocytes, SYBR Green DNA, 72 h; at 28.5 µM (top of the series) unless noted. The essentials:
as §1

The target of assay [17] is Cytochrome P450 2C9 (Homo sapiens) (UniProt P11712). Nature of the assay: qHTS Assay for Inhibitors and Substrates of Cytochrome P450 2C9 (AID 883; active means well fitted curve in the direction sought with a large enough effect; an effect the other way counts as inactive or inconclusive; further: potency means the concentration at half of the fitted maximal effect; nearly all actives have a fitted effect of over 60% in size). The essentials: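 A luminogenic readout tracked human CYP2C9 (10nM) converting deoxyluciferin (100uM, at KM) in 25mM KPO4 during 60 min at 37C with regenerated NADPH. Values normalized to 57uM sulphaphenazole as complete inhibition.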

Assay [18] concerns the target Cytochrome P450 3A4 (Homo sapiens) (UniProt P08684). Nature of the assay: qHTS Assay for Activators of Cytochrome P450 3A4 (AID 885; active means well fitted curve in the direction sought with a large enough effect; an effect the other way counts as inactive or inconclusive; further: nearly all actives have a fitted effect of over 65% in size). The essentials:
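Human CYP3A4 (20 nM) with Luciferin-PPXE at 25 uM (its KM) in 200 mM KPO4; 10 min compound preincubation, then NADPH regeneration and 60 min reaction at RT. Luciferin read by luminescence; normalized to 57 uM ketoconazole full inhibition.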

Assay [19] in a line: Stat Signaling Pathway (AID 446; active means well fitted curve in either direction with a large enough effect, not every such curve was filed as active;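 further: ME-180 cervical cancer cells given 40 pM IL-6 alongside compound; SIE-controlled beta-lactamase reporter measured as 460/530 nm FRET emission ratio; on the % scale 0 is the no-effect control and ±100 the full control effect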). The essentials: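 ME-180 cells carrying a SIE-driven beta-lactamase reporter are stimulated with 40 pM IL-6 for 5 h at 37C in the presence of compound. The 460/530 nm FRET substrate ratio is read after 2.5 h at RT. Data are normalised to 300 pM IL-6 and to 125 nM JAK inhibitor controls.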
In assay [20] the target is Glucocorticoid receptor (Homo sapiens) (UniProt P04150). Nature of the assay: GR-GFP Redistribution (AID 450;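 active means compounds whose dose series gives a full or clear partial fitted curve of increased nuclear translocation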; further: potency means the concentration at half of the fitted maximal effect). Particulars: U2OS GR-GFP nuclear translocation, laser cytometry, 2 h.
For assay [21], the target named is Rap guanine nucleotide exchange factor 3 (Homo sapiens) (UniProt O95398). Nature of the assay: Confirmatory qHTS for agonist of cAMP-regulated guanine nucleotide exchange factor 3 (EPAC1) (AID 1645881; active means well fitted curve in the direction sought with a large enough effect; an effect the other way counts as inactive or inconclusive;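 further: EPAC1 catalysed release of BODIPY-GDP from Rap1B seen as fluorescence loss; 100% = effect of cAMP agonist control; nearly all actives have a fitted effect of over 75% in size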).
The target of assay [22] is Rap guanine nucleotide exchange factor 4 (Homo sapiens) (UniProt Q8WZA2). Nature of the assay: Confirmatory qHTS for agonist of cAMP-regulated guanine nucleotide exchange factor 4 (EPAC2) (AID 1645884; active means well fitted curve in the direction sought with a large enough effect; an effect the other way counts as inactive or inconclusive; further: on the % scale 0 is the no-effect control and ±100 the full control effect; nearly all actives have a fitted effect of over 65% in size).
Assay [23] shares this target. Nature of the assay: Confirmatory qHTS for antagonist of cAMP-regulated guanine nucleotide exchange factor 4 (EPAC2) (AID 1645885; active means well fitted curve in the direction sought with a large enough effect; an effect the other way counts as inactive or inconclusive; further: potency means the concentration at half of the fitted maximal effect; nearly all actives have a fitted effect of over 25% in size).
The target in assay [24] is Rap guanine nucleotide exchange factor 3 (Homo sapiens) (UniProt O95398). Nature of the assay: Counterscreen qHTS for antagonist of cAMP-regulated guanine nucleotide exchange factor 3 (EPAC1) (AID 1645888; active means well fitted curve in the direction sought with a large enough effect; an effect the other way counts as inactive or inconclusive; further: % of control where 0% means no effect). In short, it runs like this: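 Measured: fluorescence of BODIPY-GDP bound to Rap1B, which falls as exchange proceeds. Conditions include 50 uM competing GDP, 5 and 30 min reads, and a later cAMP challenge for antagonist detection.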

The mark [25] stands for this setting: measured here: cell count channel max response.
[26] abbreviates: measured here: lipid channel max response.

Sequence of Nucleoprotein (Lymphocytic choriomeningitis virus (strain Armstrong)) (P09992 whole entry, looked up): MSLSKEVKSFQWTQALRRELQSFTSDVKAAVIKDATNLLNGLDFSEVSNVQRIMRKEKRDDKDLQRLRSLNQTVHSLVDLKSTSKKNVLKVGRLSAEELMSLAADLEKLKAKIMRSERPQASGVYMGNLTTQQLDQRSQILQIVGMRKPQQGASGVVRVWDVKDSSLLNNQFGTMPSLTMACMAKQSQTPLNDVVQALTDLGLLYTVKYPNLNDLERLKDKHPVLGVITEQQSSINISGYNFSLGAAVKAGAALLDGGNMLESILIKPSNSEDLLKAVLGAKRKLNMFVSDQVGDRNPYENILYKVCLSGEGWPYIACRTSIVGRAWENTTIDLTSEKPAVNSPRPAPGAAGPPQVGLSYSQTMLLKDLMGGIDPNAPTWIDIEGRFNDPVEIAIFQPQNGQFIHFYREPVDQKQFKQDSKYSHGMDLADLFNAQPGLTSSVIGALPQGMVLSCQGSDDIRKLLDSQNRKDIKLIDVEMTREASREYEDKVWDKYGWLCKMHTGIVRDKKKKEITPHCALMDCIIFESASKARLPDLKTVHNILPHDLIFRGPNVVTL
Sequence of Cytochrome P450 3A4 (Homo sapiens) (P08684 whole entry, looked up): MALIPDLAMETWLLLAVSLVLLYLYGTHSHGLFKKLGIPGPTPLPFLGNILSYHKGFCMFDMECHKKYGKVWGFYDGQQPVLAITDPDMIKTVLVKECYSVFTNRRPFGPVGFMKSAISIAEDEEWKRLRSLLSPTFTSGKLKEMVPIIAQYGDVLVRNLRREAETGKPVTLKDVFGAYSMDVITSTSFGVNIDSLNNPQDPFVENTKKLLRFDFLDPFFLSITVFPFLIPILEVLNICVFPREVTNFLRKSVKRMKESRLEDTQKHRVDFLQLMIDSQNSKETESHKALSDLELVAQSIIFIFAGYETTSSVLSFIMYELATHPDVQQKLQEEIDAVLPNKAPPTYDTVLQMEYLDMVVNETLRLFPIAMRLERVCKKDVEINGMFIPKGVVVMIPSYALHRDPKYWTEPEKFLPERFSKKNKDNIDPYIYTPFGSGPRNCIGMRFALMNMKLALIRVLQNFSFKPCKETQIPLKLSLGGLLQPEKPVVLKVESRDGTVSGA
Sequence of Rap guanine nucleotide exchange factor 4 (Homo sapiens) (Q8WZA2 whole entry, looked up): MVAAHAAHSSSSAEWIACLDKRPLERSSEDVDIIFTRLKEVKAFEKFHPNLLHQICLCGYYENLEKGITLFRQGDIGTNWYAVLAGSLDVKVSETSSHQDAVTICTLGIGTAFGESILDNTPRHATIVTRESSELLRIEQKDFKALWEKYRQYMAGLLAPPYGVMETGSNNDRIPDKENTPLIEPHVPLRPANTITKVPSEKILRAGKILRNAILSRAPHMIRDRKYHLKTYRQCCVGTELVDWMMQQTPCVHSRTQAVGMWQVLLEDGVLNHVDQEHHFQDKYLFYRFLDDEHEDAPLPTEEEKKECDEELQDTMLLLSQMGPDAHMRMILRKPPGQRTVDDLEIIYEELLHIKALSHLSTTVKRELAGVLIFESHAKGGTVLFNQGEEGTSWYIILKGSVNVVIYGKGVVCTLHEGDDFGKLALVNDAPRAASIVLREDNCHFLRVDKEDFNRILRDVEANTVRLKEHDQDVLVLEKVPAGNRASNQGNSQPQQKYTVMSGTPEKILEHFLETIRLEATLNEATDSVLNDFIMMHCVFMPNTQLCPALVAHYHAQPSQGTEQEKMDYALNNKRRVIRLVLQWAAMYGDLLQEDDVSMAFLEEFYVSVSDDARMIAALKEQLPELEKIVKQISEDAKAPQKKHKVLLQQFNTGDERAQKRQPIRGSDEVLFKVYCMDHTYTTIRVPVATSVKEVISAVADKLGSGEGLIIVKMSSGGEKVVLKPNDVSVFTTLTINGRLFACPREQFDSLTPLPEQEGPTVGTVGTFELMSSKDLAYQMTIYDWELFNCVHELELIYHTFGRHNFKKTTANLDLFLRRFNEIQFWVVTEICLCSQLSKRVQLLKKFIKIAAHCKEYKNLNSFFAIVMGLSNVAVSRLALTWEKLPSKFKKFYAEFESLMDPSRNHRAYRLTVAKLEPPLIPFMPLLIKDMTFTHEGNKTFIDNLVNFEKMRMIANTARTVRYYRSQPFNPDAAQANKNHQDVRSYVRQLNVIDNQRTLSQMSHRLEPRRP
Sequence of Rap guanine nucleotide exchange factor 3 (Homo sapiens) (O95398 whole entry, looked up): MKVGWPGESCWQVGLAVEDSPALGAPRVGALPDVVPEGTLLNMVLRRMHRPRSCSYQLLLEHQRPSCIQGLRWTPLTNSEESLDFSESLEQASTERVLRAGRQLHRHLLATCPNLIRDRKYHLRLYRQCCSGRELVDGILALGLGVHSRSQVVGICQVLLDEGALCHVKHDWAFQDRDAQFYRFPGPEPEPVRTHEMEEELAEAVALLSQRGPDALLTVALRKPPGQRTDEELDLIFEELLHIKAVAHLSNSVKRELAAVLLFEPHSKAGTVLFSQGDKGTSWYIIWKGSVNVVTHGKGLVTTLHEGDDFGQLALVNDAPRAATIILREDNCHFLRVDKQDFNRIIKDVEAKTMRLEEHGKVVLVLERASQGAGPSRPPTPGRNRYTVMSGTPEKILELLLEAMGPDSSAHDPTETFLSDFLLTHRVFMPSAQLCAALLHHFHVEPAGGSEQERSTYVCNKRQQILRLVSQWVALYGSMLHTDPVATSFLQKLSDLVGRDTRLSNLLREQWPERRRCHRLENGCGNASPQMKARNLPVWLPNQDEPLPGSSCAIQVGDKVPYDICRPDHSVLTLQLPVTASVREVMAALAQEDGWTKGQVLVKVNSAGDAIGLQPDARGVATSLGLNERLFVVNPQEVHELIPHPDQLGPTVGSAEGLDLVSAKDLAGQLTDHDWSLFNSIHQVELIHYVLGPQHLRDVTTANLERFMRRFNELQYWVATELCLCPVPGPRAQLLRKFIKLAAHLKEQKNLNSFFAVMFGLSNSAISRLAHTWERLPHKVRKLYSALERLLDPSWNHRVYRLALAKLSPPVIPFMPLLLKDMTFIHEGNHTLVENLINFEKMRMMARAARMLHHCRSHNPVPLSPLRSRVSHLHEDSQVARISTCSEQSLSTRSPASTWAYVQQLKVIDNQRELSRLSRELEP
Sequence of Glucocorticoid receptor (Homo sapiens) (P04150 whole entry, looked up): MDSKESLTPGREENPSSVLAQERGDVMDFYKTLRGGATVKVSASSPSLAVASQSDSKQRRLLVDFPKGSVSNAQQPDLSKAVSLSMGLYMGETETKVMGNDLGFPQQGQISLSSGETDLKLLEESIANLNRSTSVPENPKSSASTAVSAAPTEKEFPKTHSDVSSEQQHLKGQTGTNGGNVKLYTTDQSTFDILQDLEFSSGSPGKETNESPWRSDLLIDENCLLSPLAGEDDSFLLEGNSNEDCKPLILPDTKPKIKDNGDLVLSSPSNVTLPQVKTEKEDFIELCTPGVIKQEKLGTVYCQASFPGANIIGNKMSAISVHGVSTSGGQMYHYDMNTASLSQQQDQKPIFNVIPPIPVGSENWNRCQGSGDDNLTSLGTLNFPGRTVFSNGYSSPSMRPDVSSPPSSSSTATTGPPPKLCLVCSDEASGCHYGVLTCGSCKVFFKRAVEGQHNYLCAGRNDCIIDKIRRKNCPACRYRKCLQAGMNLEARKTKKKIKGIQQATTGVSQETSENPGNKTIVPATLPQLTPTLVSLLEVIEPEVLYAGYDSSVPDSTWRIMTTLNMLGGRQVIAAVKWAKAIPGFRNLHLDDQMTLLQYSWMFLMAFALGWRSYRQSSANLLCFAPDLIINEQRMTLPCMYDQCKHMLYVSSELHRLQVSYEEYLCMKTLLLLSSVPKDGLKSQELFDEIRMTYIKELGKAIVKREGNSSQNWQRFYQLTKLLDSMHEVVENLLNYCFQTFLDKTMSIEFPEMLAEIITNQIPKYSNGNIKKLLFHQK
Sequence of Cytochrome P450 2C9 (Homo sapiens) (P11712 whole entry, looked up): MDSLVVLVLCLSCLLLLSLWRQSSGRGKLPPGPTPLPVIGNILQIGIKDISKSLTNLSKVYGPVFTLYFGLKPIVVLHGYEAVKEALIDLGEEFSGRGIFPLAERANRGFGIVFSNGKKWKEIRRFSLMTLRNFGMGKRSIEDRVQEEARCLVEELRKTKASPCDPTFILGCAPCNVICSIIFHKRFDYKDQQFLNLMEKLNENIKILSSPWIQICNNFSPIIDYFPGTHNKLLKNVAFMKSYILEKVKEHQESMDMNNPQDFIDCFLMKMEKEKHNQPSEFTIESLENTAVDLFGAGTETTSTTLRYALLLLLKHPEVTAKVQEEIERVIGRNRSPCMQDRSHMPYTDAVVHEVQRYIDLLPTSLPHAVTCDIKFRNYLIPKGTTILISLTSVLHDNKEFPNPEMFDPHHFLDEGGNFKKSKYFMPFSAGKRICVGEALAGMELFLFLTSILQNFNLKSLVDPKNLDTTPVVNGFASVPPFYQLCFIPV
Sequence of Ubiquitin carboxyl-terminal hydrolase 1 (Homo sapiens) (O94782 whole entry, looked up): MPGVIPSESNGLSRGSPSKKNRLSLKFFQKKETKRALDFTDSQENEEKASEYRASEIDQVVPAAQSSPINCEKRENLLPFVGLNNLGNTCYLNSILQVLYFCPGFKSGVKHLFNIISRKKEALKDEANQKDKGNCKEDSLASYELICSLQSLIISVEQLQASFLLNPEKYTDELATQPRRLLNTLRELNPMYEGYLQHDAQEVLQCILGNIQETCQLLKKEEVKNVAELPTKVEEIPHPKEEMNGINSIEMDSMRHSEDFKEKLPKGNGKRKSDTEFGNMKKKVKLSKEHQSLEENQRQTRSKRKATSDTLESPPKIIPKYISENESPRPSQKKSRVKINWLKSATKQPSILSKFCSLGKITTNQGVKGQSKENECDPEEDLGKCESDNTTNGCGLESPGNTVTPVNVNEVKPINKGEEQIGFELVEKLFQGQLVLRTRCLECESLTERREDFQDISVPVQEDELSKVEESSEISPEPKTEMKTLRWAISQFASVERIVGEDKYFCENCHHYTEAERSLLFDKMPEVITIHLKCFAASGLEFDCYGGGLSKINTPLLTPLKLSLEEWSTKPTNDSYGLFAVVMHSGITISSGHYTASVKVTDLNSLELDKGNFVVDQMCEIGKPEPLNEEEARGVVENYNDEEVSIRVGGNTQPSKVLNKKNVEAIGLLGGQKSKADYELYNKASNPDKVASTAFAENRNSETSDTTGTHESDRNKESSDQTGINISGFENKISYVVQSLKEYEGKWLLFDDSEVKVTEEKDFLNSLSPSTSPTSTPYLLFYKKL

Regarding `CC(C)c1cnn2c(NCc3ccccc3)cc(N[C@@H](CO)[C@H](O)CO)nc12`, the Potency is 2.43 µM (active) in [1]; 0.485 µM (active) in assay [2]; 0.685 µM (active) in assay [3]; 1.72 µM (active) in assay [4]; 0.607 µM (active) in assay [5]; 0.482 µM (active) in assay [8]. Further, the Potency result in assay [6] is “inactive”. Further, the activity change, negative = inhibition in [7] was -93.9%.
On to `CC(C)(C)OC(=O)N[C@H]1CCCCCC=C[C@@H]2C[C@@]2(C(=O)NS(=O)(=O)C2CC2)NC(=O)[C@@H]2C[C@@H](OC(=O)N3Cc4cccc(F)c4C3)CN2C1=O`, for which the Potency result in [1], in assay [2], in assay [3], in assay [4] and in assay [6] was “inactive” in each case.
Turning to `C[C@@]12CCC(OS(=O)(=O)O)C[C@@H]1CCC1C2CC[C@]2(C)C(=O)CCC12` (stereo not given in full), the Potency entry in [9], in [10], in assay [13], in assay [1], in assay [2] and in assay [3] was “inactive” throughout. Moreover, the Potency result in assay [4] is “inactive”. In addition, the result in assay [11] was inactive. The activity change, negative = inhibition in [12] is 7.66% (inactive). Moreover, the max response in assay [12] (setting [25]) is 17.5%; in [12] (setting [26]) it was 28%.
Consider `CNC(=O)c1nn(C)c2c1C(C)(C)Cc1cnc(Nc3ccc(N4CCN(C)CC4)cc3)nc1-2`, for which the Potency in assay [1] was 3.43 µM (active); in assay [2], 1.09 µM (active); in assay [3] it was 3.85 µM (active); in assay [4], 3.06 µM (active); in assay [5] it was 3.04 µM (active).
On to `O=C(NCCCCN1CCOCC1)c1cc2ccccc2o1`, for which the Potency result in [1], in assay [2], in assay [3], in assay [4], in [5] and in [6] was “inactive” throughout. The Potency result in [7] and in [8] was “inactive” in each case.
As for `CN1C(=O)C[C@H](C(=O)N[C@@H](Cc2cnc[nH]2)C(=O)N2CCC[C@@H]2C(N)=O)NC1=O`, in [14], the parasite growth, % of DMSO control was determined as 86%. The same molecule registered a parasite growth, % of control (lower = inhibition) in assay [15] of 70.2%. In assay [16], this molecule had a growth, % of control of 48.7%. The Potency result in assay [1], in assay [2], in [3], in [4] and in assay [7] was “inactive” in each case. Further, the Potency in [5] was 19.2 µM (active).
In the case of `CC(C)[C@H](CO)Nc1nc(Nc2cccc(Cl)c2)c2ncn(C(C)C)c2n1`, the Potency was 7.94 µM (active) in assay [17], 8.57 µM (active) in assay [5] and 7.94 µM (active) in assay [7]. Moreover, the Potency result in assay [18], in assay [1], in assay [2], in [3] and in assay [4] was “inactive” each time.
Consider `Clc1ccc(COC(Cn2ccnc2)c2ccc(Cl)cc2Cl)c(Cl)c1` (stereo not given), for which the outcome in assay [19], in assay [11], in assay [21], in assay [22] and in [24] was inactive. Also, the Potency in [20] was > 20.6 µM (inactive); in assay [23], 49.4 µM (active) and 21.3 µM (active). Moreover, the Potency entry in [18], in assay [10], in [1], in assay [2], in assay [3] and in assay [4] was “inactive” in each case. In addition, the activity change, negative = inhibition in assay [12] was 3.93% (inactive). Also, the max response in assay [12] (setting [25]) is -9.24%; in assay [12] (setting [26]) it was -3.69%.

The values above are taken from PubChem BioAssay (NCATS).
